# Compounds with a hit are over-represented: about 1.4% of the library has one in this group of screens.
# GLD-1 TGE inh: GLD-1-TGE RNA interaction inhibition (C. elegans) | Q17339 | purified GLD-1 + fluorescein TGE RNA, fluorescence polarization | inhibition, % at 5.96 µM | 320,000 compounds, 0.44% hits | AID 2280;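 active = percent inhibition above a per-plate cutoff, the plate mean of test compounds plus 3 SD, cut at about 30% in these data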
# BCLXL inh: blocks human Bcl-xL binding to Bim BH3 peptide; GST-Bcl-xL / FITC-Bim BH3 peptide fluorescence polarization; Q07817; inhibition, % at 10.9 µM; 320,000 compounds, 0.7% hits;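 active = inhibition above the mean of all tested compounds plus 3 SD, cutoff set per campaign, cut at about 30% in these data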;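 also: inhibitors lower millipolarization by displacing the labeled peptide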
# Target sequence (Q07817 whole entry, looked up): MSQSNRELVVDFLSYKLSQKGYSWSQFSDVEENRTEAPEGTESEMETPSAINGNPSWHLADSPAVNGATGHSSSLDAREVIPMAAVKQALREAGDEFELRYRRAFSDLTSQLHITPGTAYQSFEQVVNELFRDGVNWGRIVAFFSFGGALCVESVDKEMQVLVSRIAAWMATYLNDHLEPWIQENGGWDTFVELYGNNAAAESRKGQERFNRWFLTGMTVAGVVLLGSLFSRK
# eLon inh: inhibits E. coli Lon protease | P0A9M0 | purified E. coli Lon protease, fluorescence polarization | inhibition, % at 7.94 µM | 360,000 compounds, 0.42% hits | AID 602123; in the data active = inhibition above about 13%, passing the limit was not always enough
# MEX-5 binding: C. elegans MEX-5 TCR-2 RNA binding activity | MEX-5/FITC-TCR2 RNA binding, fluorescence polarization; stronger effect = lower value | activity score (negative = inhibition of binding), % at 10 µM | 300,000 compounds, 0.38% hits | AID 1832;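 active = inhibition past about -25% in most replicates, and total fluorescence under double the plate's negative control median, limit read from the data; inconclusive = replicates evenly split on the limit, or fluorescence at least double controls; inactive = too little inhibition in most replicates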
# MCL1 BIM primary: MCL1-BIM-BH3 interaction inhibition (human). Q07820. GST-MCL1 / FITC-Bim-BH3 fluorescence polarization. inhibition, % at 10.9 µM. 320,000 compounds, 0.68% hits;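 active = inhibition above the mean inhibition of all tested compounds plus 3 SD, set per campaign, cut at about 40% in these data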;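 also: higher means more loss of mP so more displacement of Bim peptide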
# Target sequence (Q07820 whole entry, looked up): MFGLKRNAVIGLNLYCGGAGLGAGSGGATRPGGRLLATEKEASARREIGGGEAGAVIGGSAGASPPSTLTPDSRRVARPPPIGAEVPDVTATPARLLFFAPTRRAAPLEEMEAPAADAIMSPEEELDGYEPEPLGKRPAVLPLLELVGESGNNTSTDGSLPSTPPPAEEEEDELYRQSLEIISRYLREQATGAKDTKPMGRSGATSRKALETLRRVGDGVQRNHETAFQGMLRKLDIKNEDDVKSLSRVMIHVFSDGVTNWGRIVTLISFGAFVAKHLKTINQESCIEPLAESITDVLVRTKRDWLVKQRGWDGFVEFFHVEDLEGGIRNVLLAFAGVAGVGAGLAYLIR
# BCLXL inh confirm: Bcl-xL (human) inhibition, MCL1 counter-screen confirmation. shares compounds with MCL1 BIM primary. GST-Bcl-xL / FITC-Bim BH3 peptide FP binding. inhibition, % at 10.9 µM. 1,700 compounds, 54% hits;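 active = inhibition above a cutoff equal to the mean inhibition of all tested compounds plus 3 SD, cut at about 30% in these data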
# MCL1 inh confirm: MCL1-BIM-BH3 interaction inhibition, confirmation | shares compounds with MCL1 BIM primary | GST-MCL1 / FITC-Bim-BH3 fluorescence polarization | inhibition, % at 10.9 µM | 1,700 compounds, 61% hits | AID 2168;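 active = inhibition above the average of all tested compounds plus 3 SD, cut at about 40% in these data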
# GLD-1 TGE cf: confirmation of C. elegans GLD-1 TGE RNA binding inhibitors; inhibition, % at 5.96 µM; GLD-1/FL-TGE RNA fluorescence polarization, biochemical; AID 2459; shares compounds with GLD-1 TGE inh; 550 compounds, 10% hits;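 active = average inhibition across triplicates above the hit cutoff set in the primary screen, cut at about 32% in these data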
# E coli Lon conf: confirmation of E. coli Lon protease inhibitors; shares compounds with eLon inh; purified E. coli Lon, fluorescence polarization; inhibition, % at 7.94 µM; 1,400 compounds, 31% hits; in the data active = inhibition above about 16%
# A number is an active result; n = inactive; u = inconclusive; x = not tested or not shown; + = active, no number.
SMILES,GLD-1 TGE inh,BCLXL inh,eLon inh,MEX-5 binding,MCL1 BIM primary,BCLXL inh confirm,MCL1 inh confirm,E coli Lon conf,others
Cc1ccc(NC(=O)c2cc(-c3ccc(C)o3)nc3ccccc23)cc1,n,n,n,n,n,x,x,x,
COc1ccccc1CNC(=O)C(NC(=O)c1ccccc1)C(C)C (configuration not stated),n,n,n,n,n,x,x,x,
Cc1cc(N2CCN(C(=O)c3ccco3)CC2)c2ccccc2n1,n,n,n,n,n,x,x,x,
O=C(O)CCNc1cc(N2CCN(C(=O)c3ccco3)CC2)c2noc3c2c1C(=O)c1ccccc1-3,37,78,n,u,93,59,n,x,GLD-1 TGE cf=n
COCCCNC(=O)c1c(N)n(-c2ccc3c(c2)OCO3)c2nc3ccccc3nc12,49,48,n,n,58,n,n,x,GLD-1 TGE cf=n
CCOC(=O)C1(C)C(=O)CC2c3nc4ccccc4cc3CN2C1=O (configuration not stated),x,x,n,x,x,x,x,x,
O=C(O)/C(=C\c1ccc(Cl)c([N+](=O)[O-])c1)c1ccc(S(=O)(=O)N2CCCCC2)s1,n,n,n,n,n,x,x,x,
O=C1Nc2ccccc2/C1=C/c1cnc(-c2ccccc2)[nH]1,73.3,138.2,81.0,n,161.6,102.0,117.4,29.6,
COc1[nH]c(/N=C/c2ccccc2)c(C#N)c1C#N,159.1,160.3,149.0,-59.5,194.0,50.1,40.2,n,
CCN(C(=O)c1coc(=O)c(Br)c1)c1ccc2c(c1)OCO2,n,58,21,n,62,110,122,n,
CCC(CNc1cc(OC)cc2cccnc12)NC1CCCCC1 (configuration not stated),33,+,n,n,+,50,62,x,GLD-1 TGE cf=n
O=C1C=C(Nc2ccccc2C(=O)O)c2ccccc2C1=O,n,n,n,n,n,x,x,x,
CCOc1ccc(C2C=C(c3ccc(C)cc3)Nc3nnnn32)cc1 (configuration not stated),33.1,58.7,24.3,n,50.1,39.2,57.3,n,
Cn1c(=O)c(Nc2ccc(O)cc2)c2c3c(cccc31)C(=O)c1ccccc1-2,155,164,+,n,+,163,+,121,
CCCCC1=CC2=CC(=O)C(C)(OC(=O)c3cccs3)C(=O)C2=CO1 (configuration not stated),n,n,n,n,n,x,x,x,
COC(=O)CCCC1=CC2=C(c3ccccc3)C(=O)C(C)(OC(=O)C3CCCC3)C(=O)C2=CN1Cc1ccco1 (configuration not stated),n,n,n,n,n,x,x,x,
Nc1c(O)ccc2c1C(=O)c1ccccc1C2=O,72,105,x,-39,105,111,127,x,GLD-1 TGE cf=53
CC1CC=C2C(C#N)=C(N)C(C#N)(C#N)C(c3cccs3)C2C1 (configuration not stated),69.5,91.5,42.3,-30.7,96.0,52.2,67.9,16.3,
Cc1nn(C)c(C)c1N1C(=O)c2cccc3c(N)ccc(c23)C1=O,+,+,+,x,+,+,+,+,
CC(C)Oc1cccc(C2NC(=O)c3ccccc3O2)c1 (configuration not stated),n,n,n,n,n,x,x,x,
O=C(O)c1cccc(CN2C(=O)c3ccccc3C2=O)c1,n,n,n,n,n,x,x,x,
CN1CCCc2cc3c(C(F)(F)F)cc(=O)oc3nc21,125.1,155.3,27.4,u,167.8,141.2,173.8,102.8,
COC(CNC(=O)C(=O)Nc1cc2c3c(c1)CCN3C(=O)CC2)OC,n,n,n,n,n,x,x,x,
O=c1c2ccccc2[nH]c2ccc(O)cc12,108.1,74.3,84.0,n,89.3,97.8,144.8,71.2,
Cc1cc(C(=O)O)cc(S(=O)(=O)NNC(=O)c2cccs2)c1C,n,n,n,n,n,x,x,x,
SMILES,GLD-1 TGE inh,BCLXL inh,eLon inh,MEX-5 binding,MCL1 BIM primary,BCLXL inh confirm,MCL1 inh confirm,E coli Lon conf,others
CCCC(=O)NCc1ccc2c(c1)cc(C)n2C,54,48,n,n,52,n,n,x,GLD-1 TGE cf=n
Nc1cnccc1C(=O)O,97.7,106.9,131.0,-29.9,124.7,143.7,174.3,79.9,
O=C(NCC(=O)N1CCN(c2ccccc2O)CC1)c1ccc2c(c1)OCO2,n,n,n,n,n,x,x,x,
CCOc1ccc(C(=O)NCc2ccco2)cc1OC,x,x,n,n,x,x,x,x,
CCOC(=O)N1CCc2[nH]c3ccc(C)cc3c2C1,53,66,n,n,63,n,n,x,GLD-1 TGE cf=n
O=C1CC(/C=C/c2ccccn2)=Nc2ccccc2N1,32,56,n,n,53,n,n,x,GLD-1 TGE cf=n
COc1ccccc1C(=O)Nc1ccnn1C1CCN(Cc2ccc3nonc3c2)CC1,n,n,n,n,n,x,x,x,
Cc1ccc(NS(=O)(=O)c2cc(NC(=O)C(C)Oc3ccccc3)ccc2C)c(C)c1 (configuration not stated),n,n,n,n,n,x,x,x,
O=C1C(Cl)=C(N2CCN(Cc3ccccc3)CC2)C(=O)N1Cc1ccccc1,34,57,36,n,56,n,n,n,GLD-1 TGE cf=n
Nc1ccc2nc(-c3ccccc3)cnc2c1,81.0,98.7,33.9,n,119.3,120.9,141.7,107.3,
O=[n+]1c2c(n([O-])c3cc(F)c(N4CCCC4)cc31)CCCC2,145,181,114,u,+,173,+,111,
CCN(CC(=O)NCc1cccs1)C(=O)c1ccc(S(=O)(=O)Nc2ccccc2)cc1,n,n,n,n,n,x,x,x,
COc1cc(C)c(Cl)cc1S(=O)(=O)NCc1ccccn1,n,n,n,n,n,x,x,x,
O=[N+]([O-])c1ccccc1/C=N/Nc1nnc(-c2ccccc2)c(-c2ccccc2)n1,n,n,n,n,n,x,x,x,
CN1CC2(Cc3c1ccc1ccccc31)C(=O)OC(C)(C)OC2=O,n,n,n,x,n,x,x,x,
CC[n+]1ccccc1/C=C/c1ccc(N(C)C)cc1,x,x,n,n,x,x,x,x,
CCc1cc(C(=O)Nc2ccc(OC)nc2)sc1C,85,111,50,-58,118,108,130,n,
O=C1C=C(O)c2cccc3cccc1c23,36,71,n,n,86,67,86,x,GLD-1 TGE cf=57
